A short description of test [1]: qHTS assay for small molecules that induce genotoxicity in human embryonic kidney cells expressing luciferase-tagged ATAD5 (AID 651632). Note: nearly all actives have a fitted effect of over 15% in size. Summed up: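 Genotoxicity read-out via ATAD5-luciferase: HEK293T cells, 16 hr compound incubation at 37C, Amplite detection.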
A general note: Quantitative high-throughput screening tests each substance at several concentrations.

A short description of test [2]: qHTS assay for small molecule agonists of the p53 signaling pathway - cell viability (AID 651633; calls by dose curve; note: nearly all actives have a fitted effect of over 30% in size; note: potency is the fitted concentration of half-maximal effect). Put shortly: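 p53RE-bla cells were treated with compound for 16 hours at 37 C. Cytotoxicity was then measured as CellTiter-Glo luminescence after 30 min at room temperature.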
The nature of test [3]: qHTS assay for small molecule disruptors of the mitochondrial membrane potential - cell viability (AID 720634; calls by dose curve; note: nearly all actives have a fitted effect of over 20% in size; note: potency is the fitted concentration of half-maximal effect). Put shortly: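 Human hepatoma HepG2 cells were treated for 1 hr with test chemicals, then given m-MPI dye and CellTiter-Glo. Cell viability reflects luminescence proportional to cellular ATP.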
Test [4] is described as follows: qHTS assay for small molecule disruptors of the mitochondrial membrane potential (AID 720635). Note: potency is the fitted concentration of half-maximal effect. Put shortly: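 HepG2 cells exposed to compound 1 hr at 37C, then Mito-MPS dye 30 min. Ratio read of aggregate (540/590 nm) versus monomer (490/535 nm) fluorescence.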
The nature of test [5]: qHTS assay to test for compound auto fluorescence at 590 nm (red) in HepG2 cells (AID 720674). Summed up:
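HepG2 cells, 2,000 per well in MEM with 10% FBS, attached overnight at 37 C, then got 23 nL compound or DMSO. After 1 hr at 37 C, 5% CO2, red fluorescence was read at 540/590 nm against Rose Bengal sodium as reference.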

Test [6] in a line: qHTS assay to test for compound auto fluorescence at 535 nm (green) in HepG2 cells (AID 720675).
The nature of test [7]: qHTS assay to test for compound auto fluorescence at 460 nm (blue) in HEK293 cells (AID 720678). Put shortly: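 Blue-channel (Ex/Em 405/460 nm) intensity measured in HEK293 cultures after overnight compound exposure at 37C; signal expressed relative to triamterene. Cells plated 2,000 per well in 10% dialyzed FBS medium and allowed 4-5 hr to attach.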
A short description of test [8]: qHTS assay to test for compound auto fluorescence at 590 nm (red) in HEK293 cells (AID 720679). Put shortly: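 Red-channel autofluorescence (Ex/Em 540/590 nm; Rose Bengal sodium reference) was measured after overnight 37C, 5% CO2 exposure of attached HEK293 cells, 2,000 per well in medium with 10% dialyzed FBS.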
Test [9] is described as follows: qHTS assay to test for compound auto fluorescence at 535 nm (green) in HEK293 cells (AID 720680).
The nature of test [10]: qHTS assay to test for compound auto fluorescence at 535 nm (green) in HEK293 cell free culture (AID 720682). Put shortly: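 No cells present: wells hold DMEM supplemented with 10% FBS, into which compound or vehicle is pinned. Green emission is then recorded (485 nm excitation, 535 nm emission) and scaled to fluorescein.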
A short description of test [11]: qHTS assay to test for compound auto fluorescence at 590 nm (red) in HEK293 cell free culture (AID 720683). Put shortly: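 Cell-free wells of DMEM with 10% FBS received compound, and intrinsic fluorescence was read at excitation/emission 540/590 nm. Values expressed as equivalence to Rose Bengal sodium.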
Test [12] can be described thus: qHTS assay to test for compound auto fluorescence at 590 nm (red) in HepG2 cell free culture (AID 720684). Put shortly: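 Compounds are added to culture medium (MEM, 10% FBS) lacking cells, then fluorescence is read at excitation 540 nm, emission 590 nm, with Rose Bengal sodium as the equivalency standard.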
The nature of test [13]: qHTS assay to test for compound auto fluorescence at 460 nm (blue) in HepG2 cell free culture (AID 720685). Summed up: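 Compound (23 nL) or DMSO pinned into cell-free MEM with 10% FBS; blue fluorescence read at 405/460 nm excitation/emission, expressed as auto-fluorescence equivalency to triamterene.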
Test [14] can be described thus: qHTS assay to test for compound auto fluorescence at 535 nm (green) in HepG2 cell free culture (AID 720686).
Test [15] in a line: qHTS assay to test for compound auto fluorescence at 460 nm (blue) in HepG2 cells (AID 720687). Put shortly: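 HepG2 cells in MEM with 10% FBS, attached overnight at 37 C, were exposed to compound or DMSO for 1 hr at 37 C, 5% CO2. Blue fluorescence was read at 405/460 nm, with triamterene as reference fluorophore.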
The target of test [16] is Glucocorticoid receptor (Homo sapiens) (UniProt P04150). Nature of the test: qHTS assay to identify small molecule agonists of the glucocorticoid receptor (GR) signaling pathway (AID 720691; active = well fitted activation curve with a large enough effect in the signal ratio in the repeat runs, not every such curve was filed as active; the % refers to the signal ratio). Summed up:
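Beta-lactamase reporter activity, read as fluorescence intensity, was measured in GR-bla HeLa cells exposed to compounds for 18 h at 37 C and then loaded with LiveBLAzer B/G FRET substrate for 2 h at room temperature.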

A short description of test [17]: qHTS assay to test for compound auto fluorescence at 460 nm (blue) in HEK293 cell free culture (AID 720681). Put shortly:
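Compounds were added to cell-free DMEM with 10% FBS and fluorescence read directly. The blue channel used 405 nm excitation and 460 nm emission, with triamterene as the reference fluorophore.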

Test [18] can be described thus: qHTS assay for small molecules that induce genotoxicity in human embryonic kidney cells expressing luciferase-tagged ATAD5 - cell viability (AID 651634; calls by dose curve; note: nearly all actives have a fitted effect of over 25% in size; note: potency is the fitted concentration of half-maximal effect). Put shortly: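 Live-cell protease activity (CellTiter-Fluor, fluorescence) indicates viability. HEK293T cells with luciferase-tagged ATAD5; 15.5 hr compound treatment at 37C.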

Values joined by “and” are separate entries in the source; they are usually repeats but may differ in a detail not shown here. Equal entries are not always repeated. Values without a mark were called inactive. Records with an inconclusive call do not appear. Active and inactive are the calls of the source. Unless noted, calls come from the whole dose curve; as a rule, active = well fitted curve in the direction sought with a large enough effect in the repeat runs; inconclusive = weak or mixed curves; inactive = no such curve, though single readings can be large; an effect the other way counts as inactive or inconclusive.

Sequence of Glucocorticoid receptor (Homo sapiens) (P04150 whole entry, looked up): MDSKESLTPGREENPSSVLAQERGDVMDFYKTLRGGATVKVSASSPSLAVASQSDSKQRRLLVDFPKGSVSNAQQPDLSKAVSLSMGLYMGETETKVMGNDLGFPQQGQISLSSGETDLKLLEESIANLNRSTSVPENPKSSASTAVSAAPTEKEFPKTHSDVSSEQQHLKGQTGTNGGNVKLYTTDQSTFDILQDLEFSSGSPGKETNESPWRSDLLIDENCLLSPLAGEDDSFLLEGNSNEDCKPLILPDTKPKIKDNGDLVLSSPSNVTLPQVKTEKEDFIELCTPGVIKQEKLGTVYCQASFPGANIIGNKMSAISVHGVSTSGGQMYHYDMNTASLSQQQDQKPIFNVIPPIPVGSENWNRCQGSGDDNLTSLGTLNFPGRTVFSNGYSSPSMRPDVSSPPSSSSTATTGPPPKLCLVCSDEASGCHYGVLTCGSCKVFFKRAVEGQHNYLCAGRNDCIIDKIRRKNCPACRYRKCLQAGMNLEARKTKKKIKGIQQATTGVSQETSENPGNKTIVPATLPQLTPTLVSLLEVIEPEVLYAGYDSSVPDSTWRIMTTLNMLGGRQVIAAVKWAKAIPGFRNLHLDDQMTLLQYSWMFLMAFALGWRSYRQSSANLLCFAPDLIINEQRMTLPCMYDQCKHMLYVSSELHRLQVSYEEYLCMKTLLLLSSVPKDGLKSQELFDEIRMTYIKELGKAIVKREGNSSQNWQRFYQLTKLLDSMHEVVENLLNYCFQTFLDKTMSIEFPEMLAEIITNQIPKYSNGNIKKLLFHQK

With `CC(C)(C)c1ccc(CSc2cnn(C(C)(C)C)c(=O)c2Cl)cc1`, the Potency result in test [1], in [2], in [7], in test [13], in test [15] and in test [16] was “inactive” throughout. For the same compound, the Potency in test [3] is 24.3 µM (active); in [4] it was 7.7 µM (active). Also, the compound was classed as inactive in [5], in [6], in test [8], in test [9], in test [10] and in [11]. Moreover, the compound was called inactive in test [12] and in test [14].

With `COc1ccc(N)cc1N`, the Potency entry in test [1], in [7], in test [17], in test [13], in test [15] and in test [16] was “inactive” throughout. For the same compound, the Potency is 22.4 µM (active) and 33 µM (active) in [2]; 63.1 µM (active) and 29.4 µM (active) in test [3]; 1.78 µM (active) and 4.15 µM (active) in test [4]. The result in test [5], in test [6], in test [8], in test [9], in [10] and in [11] was inactive. The call in [12] and in test [14] was inactive.

Regarding `CC(C)CC(C)Nc1ccc(Nc2ccccc2)cc1` (configuration not stated), the Potency entry in test [1], in [13] and in [15] was “inactive” in each case. Moreover, the Potency in test [2] was 53.5 µM (active); in test [3], 23.9 µM (active); in test [4] it was 13.4 µM (active). The call in test [5], in test [6], in [8], in test [9], in test [10] and in [11] was inactive. The call in [12] and in test [14] was inactive.

With `CC1(C)CN=C(NN=C(/C=C/c2ccc(C(F)(F)F)cc2)/C=C/c2ccc(C(F)(F)F)cc2)NC1`, the Potency result in test [1], in test [7], in [17] and in test [15] was “inactive” in each case. In addition, the Potency in [2] is 27.3 µM (active); in test [18] it was 48.6 µM (active); in test [4] it was 17.2 µM (active). Further, the outcome in [5], in [6], in test [8], in test [9], in test [10] and in test [11] was inactive. Besides, the outcome in test [12] and in test [14] was inactive.

As to `ClC1=C(Cl)C2(Cl)C3C(Cl)C(Cl)CC3C1(Cl)C2(Cl)Cl` (configuration not stated), the Potency entry in test [1], in [3], in test [7], in test [17], in test [13] and in test [15] was “inactive” in each case. Moreover, the Potency in test [2] was 54.3 µM (active) and 61.1 µM (active); in test [4], 7.67 µM (active) and 13.7 µM (active). The result in test [5], in test [6], in test [8], in test [9], in test [11] and in test [12] was inactive. For the same compound, the call in [14] was inactive.

As for `CN(C)C1CSSSC1`, the Potency entry in test [1], in [2], in test [3], in test [7], in test [17] and in test [13] was “inactive” throughout. Besides, the Potency result in test [15] and in test [16] was “inactive” each time. Also, the result in [5], in test [6], in test [8], in [9], in [11] and in test [12] was inactive. In [14], the call was inactive.

As to `Clc1ccc(CO/N=C(\Cn2ccnc2)c2ccc(Cl)cc2Cl)c(Cl)c1`, the Potency entry in [1], in [3], in test [17], in test [13] and in test [15] was “inactive” each time. For the same compound, in test [2], the Potency was 26.6 µM (active). In addition, the outcome in test [5], in test [6], in [8], in test [9], in [10] and in test [11] was inactive. The result in test [12] and in [14] was inactive.

Regarding `O=C(O)COc1nc(Cl)c(Cl)cc1Cl`, the Potency result in test [1], in [2], in test [18], in [3], in test [7] and in test [15] was “inactive” each time. Besides, the Potency result in [16] is “inactive”. Moreover, the Potency in [4] is 19.8 µM (active). For the same compound, the call in [5], in [6], in [8], in [9], in [10] and in test [11] was inactive. Moreover, the compound was called inactive in test [12] and in [14].

These data come from PubChem BioAssay (Tox21).
